In the supplement of paper PMC8387472:

Legend:
Test in all cases: fraction of edited reads among all mapped reads; higher = more Cas9 editing
Settings in all cases: mESC; 2uM; 72 h treatment, harvest day 5
[1] = compound: CC(=O)O/N=C1\C(=O)N(Cc2cc(Cl)ccc2Cl)c2ccc(Cl)cc21
[2] = compound: CC(C)(C#N)c1ccc(N2C(=O)OCc3cnc4ccc(-c5cnc6ccccc6c5)cc4c32)cc1
[3] = compound: CCCCOc1c(C(=O)c2c(F)cc(C)cc2F)c[nH]c2nncc1-2
[4] = compound: CCN1CCN(CC(=O)Nc2ccc(-c3cccc4c(=O)cc(N5CCOCC5)oc34)c3sc4ccccc4c23)CC1
[5] = compound: CCc1c2c(nc3ccc(OC(=O)N4CCC(N5CCCCC5)CC4)cc13)-c1cc3c(c(=O)n1C2)COC(=O)[C@]3(O)CC [Irinotecan HCl Trihydrate]
[6] = compound: CCn1c(=O)c(-c2ccc(Cl)cc2Cl)cc2cnc(Nc3ccc(N4CCNCC4)c(F)c3)nc21
[7] = compound: CNc1ccc([N+](=O)[O-])c(Nc2ccc3[nH]ncc3c2)n1
Rifapentine = compound: CO[C@H]1/C=C/O[C@@]2(C)Oc3c(C)c(O)c4c(O)c(c(/C=N/N5CCN(C6CCCC6)CC5)c(O)c4c3C2=O)NC(=O)/C(C)=C\C=C\[C@H](C)[C@H](O)[C@@H](C)[C@@H](O)[C@@H](C)[C@H](OC(C)=O)[C@@H]1C [Rifapentine]
[8] = compound: COc1ccccc1-c1cc(Nc2cccc(CS(N)(=O)=O)c2)ncn1
[9] = compound: C[C@@H]1CN(CC(=O)Nc2ccc3c(c2)Cc2cccc(-c4cc(=O)cc(N5CCOCC5)o4)c2S3)C[C@H](C)O1
[10] = compound: Cc1cc(C)nc(SCC(=O)Nc2ncc(Cc3cccc4ccccc34)s2)n1
[11] = compound: Cc1ccc(C(=O)NCCCCCC(=O)Nc2ccccc2N)cc1
[12] = compound: Cc1cccc(CC(=O)N2CCc3c2ccc(-c2cn(C)c4ncnc(N)c24)c3F)n1
[13] = compound: NC(=O)c1ccc2nc(-c3ccc(Oc4ccc(Cl)cc4)cc3)[nH]c2c1 [Chk 2 inhibitor II (BML-277)]
Tucidinostat (Chidamide) = compound: Nc1cc(F)ccc1NC(=O)c1ccc(CNC(=O)/C=C/c2cccnc2)cc1 [Tucidinostat (Chidamide)]
Pemetrexed = compound: Nc1nc2[nH]cc(CCc3ccc(C(=O)N[C@@H](CCC(=O)O)C(=O)O)cc3)c2c(=O)[nH]1 [Pemetrexed]
[14] = compound: Nc1ncnc2c1c(-c1cnc3[nH]ccc3c1)nn2C1CCCC1
[15] = compound: O=C(c1cccc(Cl)c1F)N1CCN(Cc2cccc(Nc3nccs3)n2)CC1
Kenpaullone = compound: O=C1Cc2c([nH]c3ccc(Br)cc23)-c2ccccc2N1 [Kenpaullone]
Genistein = compound: O=c1c(-c2ccc(O)cc2)coc2cc(O)cc(O)c12 [Genistein]

Target: 34.0 (DMSO control at this site: 1-bp insertion 0.184, MH deletion 0.385, edited 0.103) ATTATAGGACCCTGAGGGAGCAGAGATGTGGGAATGGGGGCCGAGCCAATTGTGATGTAAG
- fraction of edited reads among all mapped reads [1]: 0.119
- fraction of edited reads among all mapped reads [2]: 0.107
- fraction of edited reads among all mapped reads [3]: 0.0942
- fraction of edited reads among all mapped reads [4]: 0.0488
- fraction of edited reads among all mapped reads [5]: 0.159
- fraction of edited reads among all mapped reads [6]: 0.0937
- fraction of edited reads among all mapped reads [7]: 0.114
- fraction of edited reads among all mapped reads (Rifapentine): 0.157
- fraction of edited reads among all mapped reads [8]: 0.129
- fraction of edited reads among all mapped reads [9]: 0.0719
- fraction of edited reads among all mapped reads [10]: 0.159
- fraction of edited reads among all mapped reads [11]: 0.112
- fraction of edited reads among all mapped reads [12]: 0.134
- fraction of edited reads among all mapped reads [13]: 0.113
- fraction of edited reads among all mapped reads (Tucidinostat (Chidamide)): 0.104
- fraction of edited reads among all mapped reads (Pemetrexed): 0.0912
- fraction of edited reads among all mapped reads [14]: 0.0944
- fraction of edited reads among all mapped reads [15]: 0.0799
- fraction of edited reads among all mapped reads (Kenpaullone): 0.18
- fraction of edited reads among all mapped reads (Genistein): 0.112

Target: 26.0 (DMSO control at this site: 1-bp insertion 0.518, MH deletion 0.262, edited 0.026) AGGGCGCGCCCCACGCACTCTGCGGCAAGTCCCTCTGCGGCAAGTCCTCGGCCCGGAAGAC
- fraction of edited reads among all mapped reads [1]: 0.0291
- fraction of edited reads among all mapped reads [2]: 0.0255
- fraction of edited reads among all mapped reads [3]: 0.0319
- fraction of edited reads among all mapped reads [4]: 0.0118
- fraction of edited reads among all mapped reads [5]: 0.0344
- fraction of edited reads among all mapped reads [6]: 0.0242
- fraction of edited reads among all mapped reads [7]: 0.0263
- fraction of edited reads among all mapped reads (Rifapentine): 0.0398
- fraction of edited reads among all mapped reads [8]: 0.0351
- fraction of edited reads among all mapped reads [9]: 0.0296
- fraction of edited reads among all mapped reads [10]: 0.0413
- fraction of edited reads among all mapped reads [11]: 0.0319
- fraction of edited reads among all mapped reads [12]: 0.0384
- fraction of edited reads among all mapped reads [13]: 0.0384
- fraction of edited reads among all mapped reads (Tucidinostat (Chidamide)): 0.0295
- fraction of edited reads among all mapped reads (Pemetrexed): 0.0225
- fraction of edited reads among all mapped reads [14]: 0.0266
- fraction of edited reads among all mapped reads [15]: 0.0221
- fraction of edited reads among all mapped reads (Kenpaullone): 0.0413
- fraction of edited reads among all mapped reads (Genistein): 0.0338

Target: 5.0 (DMSO control at this site: 1-bp insertion 0.214, MH deletion 0.567, edited 0.105) CGCTGACCCGAGACCTACGCGAACCGAAATCGGCGACCGGTGCGCAAGCAGGGCTGGCGTC
- fraction of edited reads among all mapped reads [1]: 0.13
- fraction of edited reads among all mapped reads [2]: 0.128
- fraction of edited reads among all mapped reads [3]: 0.133
- fraction of edited reads among all mapped reads [4]: 0.0591
- fraction of edited reads among all mapped reads [5]: 0.169
- fraction of edited reads among all mapped reads [6]: 0.13
- fraction of edited reads among all mapped reads [7]: 0.145
- fraction of edited reads among all mapped reads (Rifapentine): 0.226
- fraction of edited reads among all mapped reads [8]: 0.163
- fraction of edited reads among all mapped reads [9]: 0.085
- fraction of edited reads among all mapped reads [10]: 0.215
- fraction of edited reads among all mapped reads [11]: 0.121
- fraction of edited reads among all mapped reads [12]: 0.171
- fraction of edited reads among all mapped reads [13]: 0.149
- fraction of edited reads among all mapped reads (Tucidinostat (Chidamide)): 0.108
- fraction of edited reads among all mapped reads (Pemetrexed): 0.124
- fraction of edited reads among all mapped reads [14]: 0.116
- fraction of edited reads among all mapped reads [15]: 0.0928
- fraction of edited reads among all mapped reads (Kenpaullone): 0.248
- fraction of edited reads among all mapped reads (Genistein): 0.157

Target: 2.0 (DMSO control at this site: 1-bp insertion 0.364, MH deletion 0.356, edited 0.125) GGTGCCCCCGAGACCTACGCGAACCGAAATCGATGTCCGGTGCGCAAGCAGGGCTGGCGTC
- fraction of edited reads among all mapped reads [1]: 0.141
- fraction of edited reads among all mapped reads [2]: 0.129
- fraction of edited reads among all mapped reads [3]: 0.143
- fraction of edited reads among all mapped reads [4]: 0.0564
- fraction of edited reads among all mapped reads [5]: 0.191
- fraction of edited reads among all mapped reads [6]: 0.14
- fraction of edited reads among all mapped reads [7]: 0.176
- fraction of edited reads among all mapped reads (Rifapentine): 0.228
- fraction of edited reads among all mapped reads [8]: 0.172
- fraction of edited reads among all mapped reads [9]: 0.121
- fraction of edited reads among all mapped reads [10]: 0.231
- fraction of edited reads among all mapped reads [11]: 0.128
- fraction of edited reads among all mapped reads [12]: 0.18
- fraction of edited reads among all mapped reads [13]: 0.147
- fraction of edited reads among all mapped reads (Tucidinostat (Chidamide)): 0.115
- fraction of edited reads among all mapped reads (Pemetrexed): 0.129
- fraction of edited reads among all mapped reads [14]: 0.137
- fraction of edited reads among all mapped reads [15]: 0.102
- fraction of edited reads among all mapped reads (Kenpaullone): 0.286
- fraction of edited reads among all mapped reads (Genistein): 0.169
